# The full list was thinned out, with hits kept by preference.
# LmPK inhibitor: inhibitors of Leishmania mexicana pyruvate kinase | Q27686 | purified LmPK, Kinase-Glo ATP luminescence, 1 h | AID 1721 | 290,000 compounds, 0.37% hits | Potency, µM (doses to about 57.5 µM), for the others: at the highest dose activity change, negative = inhibition, actives largely listed as inhibitors; active means well fitted curve in the direction sought with a large enough effect; inconclusive means small, poorly fitted or top-dose-only effect, or another doubt; inactive means no such curve, though single readings can be large; an effect the other way counts as inactive or inconclusive; further: potency means the concentration at half of the fitted maximal effect; on the % scale 0 is the no-effect control and ±100 the full control effect
# Target sequence (Q27686 whole entry, looked up): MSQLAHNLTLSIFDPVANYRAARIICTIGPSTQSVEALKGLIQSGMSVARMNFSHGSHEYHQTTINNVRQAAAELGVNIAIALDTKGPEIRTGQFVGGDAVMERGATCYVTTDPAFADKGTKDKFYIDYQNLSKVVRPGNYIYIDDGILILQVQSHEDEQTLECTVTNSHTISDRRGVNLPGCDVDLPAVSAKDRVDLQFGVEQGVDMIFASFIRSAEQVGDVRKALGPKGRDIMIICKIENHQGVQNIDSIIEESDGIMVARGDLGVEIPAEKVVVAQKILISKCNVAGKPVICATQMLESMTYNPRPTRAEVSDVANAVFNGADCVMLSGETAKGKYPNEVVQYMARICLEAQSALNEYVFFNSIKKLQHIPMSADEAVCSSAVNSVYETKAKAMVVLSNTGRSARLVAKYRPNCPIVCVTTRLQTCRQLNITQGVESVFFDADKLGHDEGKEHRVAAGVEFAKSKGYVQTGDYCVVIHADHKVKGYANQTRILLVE
#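 Purified LmPK (0.1 nM) with 0.5 mM PEP and 0.1 mM ADP in imidazole buffer pH 7.2 with MgCl2/KCl, 1 h at room temperature. ATP formed was read by luciferase luminescence and normalized to no-enzyme and uninhibited controls.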
# NS1 function inh: blocks influenza NS1 protein function; Potency, µM (top dose mostly 46.1 µM), inactives show at the top dose activity, positive = more growth; 270,000 compounds, 0.4% hits; AID 2326; further: potency means the concentration at half of the fitted maximal effect; actives are rising curves; nearly all actives have a fitted effect of over 50% in size
#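 A cell-based growth assay was used: compounds that relieve NS1-induced slow growth of budding yeast raise OD600. Assay medium was yeast nitrogen base with ammonium sulphate and -URA supplement, pH 6.0, with 2% galactose.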
# Shiga toxin inh: inhibitors of Shiga toxin in Vero cells | Vero cells, Shiga toxin protein synthesis inhibition reporter | inhibition, % at 38.7 µM | 290,000 compounds, 9.2% hits | AID 2315; in the data active means inhibition mostly above about 28%, no sharp cut-off; inactive means mostly below about 43%; further: 0% is about no effect
# SARS PLP yeast: blocks SARS-CoV papain-like protease in a yeast assay | S. cerevisiae expressing SARS-CoV PLpro, growth rescue | Potency, µM (highest dose often 32.9 µM), for the others: at the top dose activity, positive = growth rescue, usual class: activators | 330,000 compounds, 0.19% hits | AID 485353; further: potency means the concentration at half of the fitted maximal effect; 0% is about no effect; nearly all actives have a fitted effect of over 55% in size
# Cycloheximide cs: counter-screen for Shiga toxin inhibitors: cycloheximide protein synthesis inhibition; cell reporter, cycloheximide protein synthesis inhibition counterscreen; max response, %; 300,000 compounds, 12% hits; AID 2314; in the data active means max response mostly above about 13%, no sharp cut-off; inactive means mostly below about 14%; further: read at 38.3 µM for the half of the compounds with a filed dose; 0% is about no effect
# Tb PYK inh: blocks Trypanosoma brucei pyruvate kinase | TbPYK enzyme, Kinase-Glo Plus ATP luminescence, 45 min | AID 624173 | Q57TT1 | 410,000 compounds, 0.12% hits | Potency, µM (titrated, usually from 76.8 µM), inactives show at the top dose activity, negative = inhibition, actives largely listed as inhibitors; active means well fitted curve in the direction sought with a large enough effect; inconclusive means small, poorly fitted or top-dose-only effect, or another doubt; inactive means no such curve, though single readings can be large; an effect the other way counts as inactive or inconclusive; further: potency means the concentration at half of the fitted maximal effect; on the % scale 0 is the no-effect control and ±100 the full control effect; nearly all actives have a fitted effect of over 50% in size
#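 Enzyme and substrate buffer are dispensed first and compound is pin-transferred. ADP at 130 uM final then starts the reaction, which runs 45 min at room temperature. Detection reagent is added for 10 min before luminescence is imaged.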
# Active calls of the source: *; ? = inconclusive; nt = no result shown; [ ] = another dose, or the depositor's remark. Unless noted, the call rests on the fitted dose curve.
SMILES,LmPK inhibitor,NS1 function inh,Shiga toxin inh,SARS PLP yeast,Cycloheximide cs,Tb PYK inh
CC(C)NC(=O)Cn1nnc(-c2ccccc2)c1COc1ccc2ccccc2c1,nt,nt,nt,nt,nt,2%
NNC(=O)c1ccccc1OCc1ccccc1,5%,7%,38*,0%,17*,4%
Cc1ccc(C(=O)NC(=S)N2CCN(c3ccccc3F)CC2)cc1,2%,11%,35*,1%,20,-16%
Cn1cc(-c2nc3ccccc3[nH]2)c2ccccc21,-11%,-58%,87*,-11%,36*,4%
COc1ccc(/C=N/NS(C)(=O)=O)c(OC)c1,4%,-8%,9,14%,-1,-13%
COc1ccc(CCNc2nc(-c3ccccc3OC)cc(C(F)(F)F)n2)cc1OC,nt,nt,nt,nt,nt,-10%
Oc1ccc(C=Nc2ccccc2-c2nc3ccccc3[nH]2)cc1,-3%,-20%,92*,-51%,70*,1%
O=C(Cn1ccc2cc(S(=O)(=O)N3CCCCCC3)ccc21)NCCc1ccc(Cl)cc1,nt,nt,nt,nt,nt,3%
CC(C)(C)c1ccc(N2C(=O)Cc3c2nc(N)c(C#N)c3N)cc1,2%,-1%,43,7%,35*,nt
COc1ccc2c(c1)c(N1CCCC1=O)c(C(=O)Nc1ccc(Cl)cc1C)n2C,nt,nt,nt,nt,nt,7%
Cc1ccc2nc(SCC(=O)Nc3ccc(C#N)cc3)[nH]c2c1,nt,nt,nt,nt,nt,4%
COc1ccc(CCn2c(SCC(=O)Nc3cc(C)on3)nc3ccccc3c2=O)cc1OC,-1%,0%,16,0%,-4,2%
O=C(Cn1cnc2ccccc21)NCCCN1CCOCC1,3%,-10%,25*,2%,24*,4%
CCN(CC)c1ccc(NC(=O)c2cccc(OC)c2)c(C)c1,-13%,-6%,25,-1%,17*,-16%
O=C1c2ccccc2C(=O)N1CCCCN(C(=O)c1ccco1)c1ccc(Cl)cc1,-4%,-22%,30,-6%,8,3%
COc1cccc(NC(=S)N2CCCC2c2ccc(OC)c(OC)c2)c1 (centres undefined),14%,nt,52*,3%,33*,-9%
CCC(C)NC(=O)CSc1nnc(-c2cc(OC)c(OC)c(OC)c2)c(-c2cc(OC)c(OC)c(OC)c2)n1 (centres undefined),-2%,0%,27,-1%,2,-1%
CCOc1cc(C=C(C(=O)OC)C(=O)OC)ccc1OCc1ccc([N+](=O)[O-])cc1,-1%,3%,-16,0%,-5,-2%
Cc1sc2ncnc(OCC(=O)N3CCN(S(=O)(=O)c4ccc(Cl)cc4)CC3)c2c1C,2%,4%,14,0%,10*,1%
Cn1c(=O)n(C)c2cc(/C=N/NC(N)=S)ccc21,6%,nt,16,6%,-4,4%
OCCCNc1cc(-c2ccnc(Nc3cccc(Cl)c3)n2)ccn1,-1%,-48%,37*,-7%,23*,-3%
Cc1ccccc1CCNC(=O)C1CC(O)CN1C(=O)Nc1ccccc1 (centres undefined),-1%,2%,-4,3%,-3,4%
O=C(COc1ccc(/C=N/NC(=O)c2cc3ccccc3o2)cc1Br)Nc1ccccc1,-1%,16%,112*,-8%,53*,1%
COC(=O)c1ccc(=O)n(Cc2ccc3c(c2)OCO3)c1,1%,-2%,-23,-3%,-6,-12%
Cc1cccc(Nc2nnc(SCC(=O)Nc3ccccc3[N+](=O)[O-])s2)c1,4%,9%,-4,20%,2,6%
SMILES,LmPK inhibitor,NS1 function inh,Shiga toxin inh,SARS PLP yeast,Cycloheximide cs,Tb PYK inh
O=C(N/N=C/c1ccccc1O)NC12CC3CC(CC(C3)C1)C2,0%,-6%,139*,-3%,46*,-9%
CC(C)c1ccc(NC(=O)N2CCOCC2)cc1,-10%,6%,62*,2%,39*,3%
COc1ccc(C(=O)CC(=O)C(=O)Nc2ccc(OC)c(Cl)c2)cc1,-3%,0%,22,2%,17*,1%
Cc1ccc(S(=O)(=O)N(C)c2cccc3cccnc23)cc1,nt,nt,-5,nt,-1,nt
Cc1ccc(NC(=O)c2c(C)nc3ccccn23)cc1C,1%,nt,57*,-3%,41*,1%
CNC(=O)c1ccccc1Nc1ccc(SC(F)F)cc1,-1%,-87%,24*,-17%,23*,-16%
Clc1ncnc2scc(-c3ccc(Br)cc3)c12,1%,-4%,-7,10%,2,-1%
COc1ccc(-c2cn3cc(Cl)ccc3n2)cc1OC,3%,-13%,92*,3%,21*,-4%
Cc1ccc(N(CC(=O)N/N=C/c2cccc(Br)c2)S(C)(=O)=O)cc1,0%,12%,-4,-7%,-5,-3%
COc1ccc(Cc2nc(-c3ccccn3)no2)cc1,-6%,-8%,29,?,41*,-2%
CCCN1C(=O)c2ccc(C(=O)NC3=NCCS3)cc2C1=O,-7%,-24%,41,-12%,15*,-2%
CCOC(=O)c1sc(SC)nc1N,-5%,nt,20,-2%,16*,5%
CC(C)(C)c1ccc(-c2conc2N)cc1,-3%,-99%,111*,-31%,48*,6%
O=C1OC(c2ccccc2)/C(=C(/O)c2ccc(Cl)cc2)C1=O (centres undefined),3%,-2%,12,16%,13,4%
COc1cc(/C=N/Nc2cccc(C)c2)ccc1OC(=O)c1cccs1,5%,-11%,33,-17%,18*,-12%
COc1cc(C(=O)NC(C)CCc2ccccc2)cc(OC)c1OC (centres undefined),-3%,2%,nt,5%,-2,-5%
Cc1cccc(C)c1OCc1cc(C(=O)N2CCC(C3CCCCC3)C2)no1 (centres undefined),nt,nt,nt,nt,nt,3%
CCOc1ccc(CCNC(=O)c2cc3cc4ccc(OC)cc4nc3s2)cc1OCC,nt,nt,nt,nt,nt,2%
COc1cc(C(=O)NC(C)c2cnn(-c3ccccc3C)c2C)cc(OC)c1OC (centres undefined),-2%,3%,41,1%,15*,0%
O=C(O)c1cccc(Cn2c(Cl)c(/C=N/NC(=O)c3cccc(O)c3)sc2=O)c1,2%,7%,75*,0%,24*,-12%
Cc1cc(-c2nnc(CCC(=O)N(CC3CCC3)CC3CCCO3)o2)no1 (centres undefined),-2%,0%,78*,1%,44*,2%
Cn1c(-c2ccc(Cl)cc2)cnc1NCc1cc2c(cc1[N+](=O)[O-])OCO2,-6%,-11%,-10,6%,-3,16%
C=CCC(CC)C(=O)NC(=O)N1CCCc2ccccc21 (centres undefined),-7%,6%,30*,2%,7,-1%
CN(C)S(=O)(=O)c1cccc(NC(=O)c2cccc(S(=O)(=O)N3CCCCCC3)c2)c1,nt,nt,nt,1%,nt,7%
COc1ccc(C)cc1NC(=O)C(Sc1nncn1C)c1ccccc1 (centres undefined),0%,nt,-3,-1%,-2,-3%
CCC(C)NC(=O)c1ccc(C(=O)c2ccccc2)cc1 (centres undefined),-1%,nt,71*,3%,40*,-1%
COc1ccc(Nc2nc(N)nc(CSc3nc4ccccc4s3)n2)cc1,nt,nt,nt,nt,nt,2%
CCOc1ccccc1OCCCC(=O)N1CCN(S(=O)(=O)c2ccccc2C#N)CC1,nt,nt,nt,nt,nt,4%
COc1cc(/C=C/C(=O)NC(C)C2CC3CCC2C3)cc(OC)c1OC (centres undefined),8%,0%,101*,-1%,19*,-1%
CC(C)CC(OC(=O)CC1Sc2ccccc2NC1=O)C(=O)NC1CCCC1 (centres undefined),-1%,-5%,-6,-1%,-7,2%
